# High-throughput results: PubChem BioAssay, National Center for Advancing Translational Sciences (NCATS)
# Compounds with a hit are over-represented: about 9.4% of the library has one in this group of screens.
# AMA1 RON2 block: AMA1-RON2 (P. falciparum) interaction inhibition. AID 720542. AlphaScreen AMA1-biotinylated RON2 peptide binding. Potency, µM (highest dose often 58.2 µM), most hits filed as inhibitors. 0.2% of 360,000 active; also: nearly all actives have a fitted effect of over 45% in size
#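 AMA1 (3D7) with his tag at 25 nM final met compounds first, then biotinylated RON2 peptide at 25 nM; detection used donor plus acceptor beads, 10 µg/mL apiece, read by AlphaScreen after 30 min at room temperature.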
# Pf growth 48h: inhibits P. falciparum growth in the first generation, 48 h | Potency, µM (top dose mostly 28.7 µM), hits mostly inhibitors | AID 504832 | 5.9% of 310,000 active | P. falciparum luciferase growth in erythrocytes, 48 h
#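 Compounds are pin-transferred into medium, infected erythrocytes (2% hematocrit, 0.1% parasitemia final) are added, and plates sit one parasite generation at 37 C in 5% CO2. Detection reagent is then added and luminescence measured.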
# SARS PLP yeast: inhibitors of SARS-CoV papain-like protease in yeast. S. cerevisiae expressing SARS-CoV PLpro, growth rescue. Potency, µM (doses to about 32.9 µM), actives largely listed as activators. 0.19% of 330,000 active. AID 485353; calls by dose curve; also: nearly all actives have a fitted effect of over 55% in size
# Pf growth 96h: P. falciparum growth inhibition at 96 hours | P. falciparum luciferase reporter growth, 96 h | Potency, µM (highest dose often 28.7 µM), hits mostly inhibitors | 6.9% of 320,000 active
#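 Parasite growth measured via integrated firefly luciferase reporter in P. falciparum. Infected erythrocytes at 2% hematocrit, 0.05% parasitemia final were treated 96 hours at 37 C under 5% CO2, and luminescence was read.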
# Numbers stand for hits; n = inactive; u = inconclusive; x = no result given; [ ] = another dose, or the depositor's remark. Unless noted, calls follow the shape of the dose curve; as a rule, active = well fitted curve in the direction sought with a large enough effect; inconclusive = small, poorly fitted or top-dose-only effect, or another doubt; inactive = no such curve, though single readings can be large; an effect the other way counts as inactive or inconclusive.
SMILES,AMA1 RON2 block,Pf growth 48h,SARS PLP yeast,Pf growth 96h
OCCN1CCN(CC(O)COc2ccc(-c3ccccc3)cc2)CC1 (stereo not drawn),n,n,n,x
Cc1cccc(C)c1NC(=O)C1c2ccccc2OCC(=O)N1Cc1cccnc1 (stereo not drawn),n,x,x,x
O=[N+]([O-])c1ccc(-c2c(-c3ccccc3)ncc3cc(F)ccc23)cc1,n,2.62µM,n,5.22µM
COC(=O)C1=C(c2ccc(F)cc2F)C[C@@H]2CC[C@H]1N2C(=O)NCCNC(C)=O,n,n,n,n
Cc1nc(Sc2ccccc2)c(C#N)c(C)c1[N+](=O)[O-],n,7.38µM,n,u
CC(C)C(=O)N1CCN(c2nc(-c3ccccc3)c3c(c2C#N)CCCC3)CC1,n,x,n,8.3µM
O=C(CSc1ncn[nH]1)Nc1ccccc1Sc1ccc(Cl)cc1,n,n,n,n
Cn1cncc1C#Cc1ccc2cc(C(C)(C)O)oc(=O)c2c1,n,u,n,n
Cc1ccc(N(CC(=O)NCCSCc2ccco2)S(=O)(=O)c2ccc(C)cc2)cc1,n,u,n,6.57µM
O=C(CN(C1CCCCC1)S(=O)(=O)c1ccccc1)NCc1ccco1,n,n,n,4.65µM
Cc1ccc(C)c(N2CCN(C(=O)c3ccc(NC4=NC5CS(=O)(=O)CC5S4)cc3)CC2)c1 (stereo not drawn),n,n,n,10.4µM
COC(=O)C1=C(c2ccc(Cl)c(C(F)(F)F)c2)C[C@@H]2CC[C@H]1N2C(=O)NCCOc1ccccc1Cl,n,9.28µM,n,6.57µM
CCOc1c2ccc(C(=O)NCC34CC5CC(CC(C5)C3)C4)cc2nn1CC,u,n,n,u
CC(=O)OC(C)(C)/C=C/C(=O)C(C)(O)C1[C@H](O)C[C@@]2(C)C3CC=C4C(CC[C@@H](O)C4(C)C)[C@]3(CO)C(=O)C[C@]12C (stereo partly drawn),n,10µM,n,1.7µM
O=C(N/N=C/c1cn(-c2ccccc2)nc1-c1ccc2c(c1)OCCO2)c1ccncc1,n,n,n,n
COc1cc(CN2CCCC(C(=O)c3ccc(C(C)(C)C)cc3)C2)cc(OC)c1O (stereo not drawn),n,6.57µM,n,n
CC(=O)Nc1cc(C(=O)N(C)Cc2ccco2)ccc1Sc1ccc(C)cc1,n[11.6 µM],n,n,u
CCOC(=O)C1=C(NC(=O)c2ccc(Br)o2)Nc2ccccc2N=C1,n,1.65µM,n,1.85µM
CCOC(=O)N/N=C/c1cc(C)n(-c2cccc3ccccc23)c1C,n,11.7µM,n,9.28µM
Cc1cc2c(cc1S(=O)(=O)NC1CCCCC1C)OCC(=O)N2 (stereo not drawn),n,n,u,u
COC(=O)N/N=C/c1cc(C)n(-c2cccc3ccccc23)c1C,n,7.38µM,n,14.7µM
Cc1ccc(NC(=O)c2cc(=O)c3ccccc3o2)cc1S(=O)(=O)N1CCCCC1,n,6.57µM,n,u
CSc1ccccc1OCc1cc(C(=O)N2CCc3[nH]cnc3C2c2ccccn2)no1 (stereo not drawn),n,u,n,n
Cc1ccc(-c2nc(C#N)c(NCc3ccco3)o2)cc1,n,n,n,11.7µM
O=Cc1cn(CC(O)Cn2cc(C=O)c3ccccc32)c2ccccc12,n,n,n,u
SMILES,AMA1 RON2 block,Pf growth 48h,SARS PLP yeast,Pf growth 96h
COc1ccc(S(=O)(=O)N(Cc2ccccc2)Cc2nc3ccccc3c(=O)[nH]2)cc1,n,u,n,n
S=C(NC1CCCCC1)N1CCOCCOCCN(C(=S)NC2CCCCC2)CCOCCOCC1,u,u,n,10.4µM
CN1N=C(C(=O)N2CCc3c([nH]c4ccccc34)C2c2ccccc2Cl)CCC1=O (stereo not drawn),n,1.65µM,n,10.4µM
CCOc1ccc(N(CC(=O)NN=C2CCN(C)CC2)S(=O)(=O)c2ccc(Br)cc2)cc1,n,n,n,14.7µM
Cc1nc(N2CCOCC2)c(C#N)c2c1COC(C)(C)C2,n,n,n,n
COc1ccc(N=C(NN)c2ccc3ccccc3n2)cc1,n,n,n,n
COC(=O)C1=C(c2ccc(F)cc2OCc2ccccc2)C[C@@H]2CC[C@H]1N2C(=O)NCc1ccccc1Cl,n,5.22µM,n,4.15µM
CCOc1ccc(NC(=O)c2cccc(NC3=NC4CS(=O)(=O)CC4S3)c2)cc1 (stereo not drawn),n,n,n,8.28µM
CN1C(=O)C(O)(CC(=O)/C=C/c2ccco2)c2ccccc21 (stereo not drawn),n,n,n,n
COc1ccc(/C=C/C(=O)NC(=S)NNC(=O)c2cccs2)cc1OC,n,n,n,n
CCOC(=O)c1ccc(NC(=O)c2ccc(CN3CCc4ccccc4C3)cc2)cc1,n,u,n,n
CC(=O)OC(C)(C)/C=C/C(=O)C(C)(O)C1C(O)CC2(C)C3CC=C4C(CC(O)C(=O)C4(C)C)C3(C)C(=O)CC12C (stereo not drawn),n,x,x,x
CCCCCC(=O)N/N=C(\C)c1ccccn1,n,1.7µM,n,u
CC1=CC(=O)O[C@@H]1[C@@]1(C)C[C@H]2OC(=O)C[C@H]3[C@@H](C)C(=O)C(O)=C1[C@@]23CO,n,13.1µM,n,14.7µM
Cc1ccccc1NC(=S)N=Nc1c(O)n(C)c2ccc(S(=O)(=O)N3CCOCC3)cc12,n,3.29µM,n,n
Clc1ccc(C[n+]2c(-c3ccccc3)cc(-c3ccccc3)cc2-c2ccccc2)cc1,n,0.37µM,n,0.329µM
c1ccc(CCn2c(C3CC3)nc3ccccc32)cc1,n,x,n,3.29µM
Nc1nc2c(c(=O)[nH]1)CN(Cc1ccccc1)CC2,n,n,n,n
O=P(COCCO)(c1ccccc1)c1ccccc1,n,n,n,x
O=C(CCl)Nc1cccc(Oc2cnccn2)c1,n,x,u,3.7µM
CCOC(=O)c1cc(-c2ccccc2)sc1NC(=O)C(C)OC(=O)c1cccnc1Cl (stereo not drawn),n,n,n,9.28µM
Cc1cccc(CCNC(=O)Cc2ccc(NC3=NC4CS(=O)(=O)CC4S3)cc2)c1 (stereo not drawn),n,n,n,u
COc1ccc(OC)c(NC(=O)c2cc3ccccc3cc2OC)c1,n,n,n,u
O=C(N[C@H]1CCC(=O)N([C@H](CSc2ccc(Br)cc2)Cc2ccccc2)CC1)OCc1ccccc1,n,x,n,x
Cc1cc(N2CCN(c3ccccc3Cl)CC2)n2cc(-c3ccccc3)nc2n1,n,u,n,u
SMILES,AMA1 RON2 block,Pf growth 48h,SARS PLP yeast,Pf growth 96h
COc1ccc(Br)cc1/C=N/NC(=O)c1ccc(OC)c(OC)c1,n,4.15µM,n,n
COc1ccc(CC(C)NCCC(c2ccccc2)c2ccccc2)cc1 (stereo not drawn),n,u,n,10.4µM
COc1ccc2c(c1)OC[C@H]1[C@H]2N2C(=O)CN(Cc3ccc(F)cc3)C(=O)[C@@]2(C)[C@H]1c1ccccc1,n,u,n,u
CC1(C)Oc2ccc(C(=O)N3CCc4ccccc43)cc2N(CC(=O)N2CCCC2)C1=O,n,n,n,u
CC1(C)N=C(N)N=C(N)N1c1ccccc1,n,x,n,0.738µM
O=C(CCc1ccc(S(=O)(=O)NC2CCCCC2)cc1)Nc1ccccc1,n,u,n,x
COc1c(N2CCN(C(=S)Nc3ccccc3)C(C)C2)c(F)cc2c(=O)c(C(=O)O)cn(C3CC3)c12 (stereo not drawn),x,u,n,n
CCCS(=O)(=O)N1CCC(C(=O)NCCN(C)Cc2ccccc2)CC1,n,n,n,15µM
CSc1ccc(NC(=O)NCCCN2CCC(Cc3ccccc3)CC2)cc1,n,8.3µM,n,u
CCOP(=S)(OCC)SCC(=O)NC(C)(CC)C(=O)O (stereo not drawn),n,x,n,7.38µM
